# Unmarked numbers belong to inactive results.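 The calls were made as follows: active = AUC reduced over 20% with Padj below 0.05 in at least 2 of 3 replicates; inactive = otherwise.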
# Tests used:
# Test in all cases: growth AUC relative to DMSO control (median of replicates) (fraction); higher = more growth (less inhibition), active = hit call of the paper
# Conditions in all cases: 20 µM; 24 h
# Coprococcus comes = tested on: Coprococcus comes
# In short: (§1)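 Gut bacterial monocultures were grown anaerobically at 37 °C in mGAM from a starting OD600 of 0.05 with 20 µM compound (1% DMSO), in round-bottom 96-well plates under pierced gas-permeable seals, and OD600 was read hourly for 24 h. With the minimum OD set to 0, area under the growth curve was normalised to the plate median of solvent-only wells, or to row and column medians on the industrial chemical plate. Each value is the median of three biological replicates grown on separate days.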
# Escherichia coli ED1a = tested on: Escherichia coli ED1a
# In short: as §1
# Escherichia coli IAI1 = tested on: Escherichia coli IAI1
# In short: as §1
# Eubacterium rectale = tested on: Eubacterium rectale
# In short: as §1
# [1] = tested on: Fusobacterium nucleatum subsp. animalis
# In short: as §1
# Lactobacillus gasseri = tested on: Lactobacillus gasseri
# In short: as §1
# Lactobacillus paracasei = tested on: Lactobacillus paracasei
# In short: as §1
# Odoribacter splanchnicus = tested on: Odoribacter splanchnicus
# In short: as §1
# [2] = tested on: Parabacteroides distasonis
# In short: as §1
# Parabacteroides merdae = tested on: Parabacteroides merdae
# In short: as §1
Compound,growth AUC (Coprococcus comes),growth AUC (Escherichia coli ED1a),growth AUC (Escherichia coli IAI1),growth AUC (Eubacterium rectale),growth AUC [1],growth AUC (Lactobacillus gasseri),growth AUC (Lactobacillus paracasei),growth AUC (Odoribacter splanchnicus),growth AUC [2],growth AUC (Parabacteroides merdae)
O=C(NCc1ncc(C(F)(F)F)cc1Cl)c1c(Cl)cccc1Cl,1.03,0.963,1.03,0.98,1.01,1.04,0.981,0.938,0.971,0.979
C/C=C/C(=O)Oc1c(C(C)CCCCCC)cc([N+](=O)[O-])cc1[N+](=O)[O-] (mixture of isomers),0.509,0.976,0.985,0.665 (active),0.94,0.273 (active),0.41 (active),0.679,0.288 (active),0.00823 (active)
CCCOC(=O)NCCCN(C)C,0.979,1.02,0.979,0.952,0.984,0.951,1.04,1.01,0.989,0.977
COC(=O)Nc1ccc(Cl)c(Cl)c1,0.987,0.999,0.939,0.973,0.926,1.15,1.08,0.974,0.986,0.956
Oc1ccc2nc(-c3cscn3)[nH]c2c1,0.994,0.988,0.974,1.01,0.975,0.869,0.997,1.01,1.02,0.958

# — the supplement of paper PMC12669032
